Source: PubChem BioAssay (several laboratories)
Beta cell apopt – blocks beta cell apoptosis. INS-1E cytokine-induced death, ATP luminescence, 48 h; percent of positive-control rescue, neutral wells zero. protection from apoptosis, % (no concentration beside the values). hit rate 0.8% among 300,000. AID 435005;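 active means Every replicate reaches about 75%, or at least half do and their mean reaches it too, limit read from the data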;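 further: 0% = cytokine-treated negative control wells and 100% = positive control rescue; higher means more ATP so stronger rescue from cytokine killing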
MPTP inh – blocks calcium-induced mitochondrial swelling; isolated mouse mitochondria, Ca2+ swelling absorbance, 30 min; inhibition, % at 10 µM; hit rate 1.4% among 360,000; AID 602449;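 active means inhibition of 50% or more, scaled per plate between neutral and stimulator controls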;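 further: 0% = DMSO wells given calcium and 100% = 1 mM EGTA wells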
Calb FLC – affects C. albicans growth with fluconazole; C. albicans CaCi-2 (fluconazole-resistant clinical isolate) + fluconazole, Alamar Blue growth, 48 h; growth inhibition, % (no concentration beside the values); hit rate 0.57% among 300,000; AID 1979;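 active means growth inhibition above about 58% in most replicates, limit read from the data, passing the limit was not always enough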;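 further: all wells also contain fluconazole at 8 µg/ml as a sub-toxic cotreatment; 0% = median of DMSO wells and 100% = median of geldanamycin control wells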
Mdm2 MdmX PPI – inhibitors of human Mdm2/MdmX interaction; inhibition, % at 8 µM; SaOS-2 split-luciferase Mdm2/MdmX complementation, luminescence; hit rate 3% among 330,000;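 active means inhibition of at least 50% at 8 µM in the primary screen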
Target sequence (O15151 whole entry, looked up): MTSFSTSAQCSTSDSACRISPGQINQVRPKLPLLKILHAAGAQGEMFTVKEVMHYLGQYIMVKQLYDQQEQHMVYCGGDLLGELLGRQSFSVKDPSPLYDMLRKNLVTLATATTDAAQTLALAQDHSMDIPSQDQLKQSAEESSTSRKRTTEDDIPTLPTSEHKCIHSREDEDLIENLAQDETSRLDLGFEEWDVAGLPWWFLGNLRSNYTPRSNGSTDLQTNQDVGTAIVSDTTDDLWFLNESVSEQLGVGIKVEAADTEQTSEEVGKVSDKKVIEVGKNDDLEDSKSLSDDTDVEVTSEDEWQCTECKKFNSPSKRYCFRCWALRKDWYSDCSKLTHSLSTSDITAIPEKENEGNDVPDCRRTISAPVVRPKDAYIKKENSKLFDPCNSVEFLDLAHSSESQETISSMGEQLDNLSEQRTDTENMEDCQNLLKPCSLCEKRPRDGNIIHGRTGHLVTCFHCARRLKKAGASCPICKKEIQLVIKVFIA
Target sequence (Q00987 whole entry, looked up): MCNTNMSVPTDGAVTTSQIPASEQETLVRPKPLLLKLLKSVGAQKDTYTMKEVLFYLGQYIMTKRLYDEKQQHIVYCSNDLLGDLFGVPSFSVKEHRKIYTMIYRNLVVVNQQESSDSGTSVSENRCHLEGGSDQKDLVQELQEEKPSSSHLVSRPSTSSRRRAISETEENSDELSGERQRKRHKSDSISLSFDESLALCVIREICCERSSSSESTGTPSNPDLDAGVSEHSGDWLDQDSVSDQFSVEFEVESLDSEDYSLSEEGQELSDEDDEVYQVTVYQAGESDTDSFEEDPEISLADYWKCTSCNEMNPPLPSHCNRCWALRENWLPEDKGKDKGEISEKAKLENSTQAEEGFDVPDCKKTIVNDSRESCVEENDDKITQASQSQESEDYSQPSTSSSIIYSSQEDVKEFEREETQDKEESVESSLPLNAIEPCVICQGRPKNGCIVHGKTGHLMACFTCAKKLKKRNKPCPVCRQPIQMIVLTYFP
CSC inhib – cancer stem cell inhibition; hit rate 1.1% among 300,000; inhibition, % at 7.5 µM; AID 2717; cancer stem cell-like cells viability, luminescence; in the data active means inhibition above about 75%; tested in HMLE shEcad cells
Mdm2-MdmX conf – confirmation of human Mdm2/MdmX interaction inhibitors; shares compounds with Mdm2 MdmX PPI; Mdm2-MdmX binding, luminescent assay; inhibition, % at 8 µM; hit rate 55% among 10,000; in the data active means inhibition above about 40%
FLuc counter – inhibits full-length luciferase, flagging false Mdm2/MdmX hits. shares compounds with Mdm2 MdmX PPI. SaOS-2 full-length luciferase counterscreen, luminescence. inhibition, % at 8 µM. hit rate 77% among 6,200. AID 504607;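 active means mean inhibition at 8 µM reaching about 37%, which flags the compound as non-specific, limit read from the data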;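 further: p53-null SaOS-2 cells with luciferase driven by a doxycycline-inducible promoter; compound on cells about two nights before reading with doxycycline added after day one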
Active calls of the source: *; ? = inconclusive; / = not tested or not shown. A selection: hits, their analogues and other compounds. The true share with any hit is near 4.8%.

SMILES | Beta cell apopt | MPTP inh | Calb FLC | Mdm2 MdmX PPI | CSC inhib | Mdm2-MdmX conf | others
CCOC(=O)CC(=O)Nc1ncnc2c1C(c1ccccc1)c1c(ccc3ccccc13)O2 (stereo not drawn) | 2 | 1 | / | 46 | / | /
O=C(N/N=C/c1sc(N2CCOCC2)nc1-c1ccccc1)c1ccc(O)cc1 | 13 | 2 | -2 | -12 | -3 | /
COc1cccc(/C=C/C(=O)c2ccc(NC3=NCCCS3)cc2)c1 | 10 | 0 | -6 | 25 | -2 | /
CCN(CC)c1ccc(/C=N/NC(=O)c2ccc3nc[nH]c3c2)c(O)c1 | 116* | 2 | 109* | 73* | 106* | 83* | FLuc counter=53*
Cc1ccc(C(=O)O/N=C(\N)c2ccccc2)c(Cl)c1 | / | 2 | -1 | 80* | -8 | 58* | FLuc counter=120*
COc1ccc(S(=O)(=O)N2CCCC2CNC(=O)C(=O)NCCc2ccccc2)cc1 (stereo not drawn) | 11 | -1 | -13 | 60* | 41 | 67* | FLuc counter=64*
O=C(Cn1nnc(-c2ccccc2)n1)N/N=C/c1cc([N+](=O)[O-])ccc1O | -3 | 4 | -3 | 53* | -10 | 12
Cc1c(Cl)cccc1NC(=S)N1CCCN(Cc2ccc(F)cc2)C1 | -7 | 48 | -2 | 12 | 3 | /
Cc1cc(C)cc(NC(=O)c2cccc3c2C(=O)N(C2CCCCC2)C3)c1 | 6 | 3 | 10 | 17 | -23 | /
CCOC(=O)CSc1nnc(-c2cc(OC)c(OC)c(OC)c2)o1 | -2 | 1 | 2 | 11 | -8 | /
CC(=O)NC(c1ccc(C(C)C)cc1)c1ccc2cccnc2c1O (stereo not drawn) | 90* | -2 | 0 | 81* | 109* | 83* | FLuc counter=20
CC(C)N(C(=O)[C@H]1C[C@H](CC(=O)NCC23CC4CC(CC(C4)C2)C3)C(=O)N2CCc3c([nH]c4ccc(Cl)cc34)[C@]12C)C(C)C | / | 2 | / | 92* | / | 50* | FLuc counter=73*
O=C(OCn1ncc(Br)c(Br)c1=O)c1ccccc1Cl | 112* | 0 | 5 | 99* | -6 | 98* | FLuc counter=2
CCCc1nc2c(C)cc(Br)cn2c1Cc1ccc(OC)cc1C | / | 1 | / | / | / | /
COc1cccc(NC(=O)CN(C)C(=O)c2ccc3c(c2)S(=O)(=O)N=C2CCCCCN23)c1 | 2 | 1 | 10 | 11 | 10 | /
Cc1cccc(/C=C2/Sc3ccc(C(=O)NCCN4CCCC4)cc3NC2=O)c1 | -3 | 0 | 12 | 72* | 6 | 13
O=C(c1c(F)c(F)c(F)c(F)c1F)N1CCN(c2cccc(C(F)(F)F)c2)CC1 | 8 | 3 | 2 | 58* | 46 | 16
Cn1c(NCC(O)c2ccccc2)nc2c1c(=O)n(Cc1ccc(Cl)cc1)c(=O)n2C (stereo not drawn) | 6 | -3 | -13 | 3 | 4 | /
CCOc1ccc(-c2nnn(CC(=O)NCc3ccc(OC)cc3)n2)cc1OCC | 5 | -1 | 7 | 62* | 1 | 16
OC(c1ccc(F)c(F)c1)c1nc(-c2cnc3ccccc3c2)cs1 (stereo not drawn) | / | 1 | / | / | / | /
O=C(c1ccccc1F)N1CCN(c2cccc(C(F)(F)F)c2)CC1 | 0 | 2 | -9 | 16 | -5 | /
CC(NC(=O)c1cnccn1)c1ccc(S(N)(=O)=O)cc1 (stereo not drawn) | 1 | 2 | -10 | -4 | -3 | /
CCCCCCN[C@H]1CCC2C3CC=C4C[C@@H](O)CC[C@]4(C)C3CC[C@@]21C (stereo partly drawn) | 8 | 25 | / | 35 | 62 | /
C=CCC[C@@H](Cc1ccc(F)cc1)C(=O)OC[C@@H](NC(=O)[C@@H](CC=C)CC(=O)N(CCO)Cc1ccccc1)c1ccccc1 | 1 | -2 | / | 88* | / | 9
Cc1cc(C(=O)Cn2nnc3ccccc3c2=O)c(C)n1-c1ccccc1F | 3 | -2 | 23 | 85* | 44 | 78* | FLuc counter=103*
SMILES | Beta cell apopt | MPTP inh | Calb FLC | Mdm2 MdmX PPI | CSC inhib | Mdm2-MdmX conf | others
Cc1ccc(C)c(NC(=O)Cn2nnc(C(=O)NCc3cccs3)c2N)c1 | 0 | -1 | -1 | 65* | 19 | 12
COc1ccc(C2=NNC(c3cc(Cl)cc4c3OCOC4)C2)c(O)c1 (stereo not drawn) | / | / | -10 | 1 | -7 | /
COc1cc(OC)cc(C(=O)Nc2nc(CC(=O)NCc3ccc(F)cc3)cs2)c1 | 12 | -2 | 1 | 70* | 46 | 65* | FLuc counter=58*
CCOC(=O)c1cc(-c2ccccc2)sc1NC(=O)C(C)OC(=O)c1cccc(S(=O)(=O)N(C)C)c1 (stereo not drawn) | -6 | 4 | 15 | 26 | 15 | /
CC(C)(C)c1cc(C(=O)N/N=C/c2ccc(F)cc2)n(-c2ccccc2)n1 | 9 | 2 | -4 | 13 | 59 | /
Nc1c(C(=O)NCc2ccccc2)c2nc3ccccc3nc2n1CCCN1CCOCC1 | 7 | -2 | -13 | 17 | 31 | /
O=C1CCCc2c1cc(C(=O)Nc1ccc(Br)cn1)c(=O)n2-c1ccccc1 | 1 | -1 | 59 | 57* | -7 | 30
Cc1ccc(NCc2nnc(SCC(=O)c3ccc4c(c3)OCCO4)o2)c(C)c1 | / | 0 | 5 | 57* | / | 7
Brc1ccc(NCc2cccc3ccccc23)nc1 | -13 | 2 | -14 | 15 | 27 | /
CCOc1cc(/C=N/NC(=O)c2ccc3c(c2)OCCO3)cc(Br)c1O | 1 | -1 | -8 | -3 | -4 | /
O=[N+]([O-])c1ccc(/C=N/n2cnc3ccccc32)s1 | 112* | 2 | ? | 70* | 100* | 60* | FLuc counter=10
S=C(NCc1ccccc1)NNc1nc2ccccc2[nH]1 | -5 | -7 | -10 | 19 | 2 | /
O=S(=O)(c1ccccc1)c1cnc(-c2ccccc2)nc1N1CCCC1 | 11 | -1 | 1 | 2 | 6 | /
Cn1c(=O)oc2cc(S(=O)(=O)N3CCC(C(=O)NCc4ccccc4Cl)CC3)ccc21 | 1 | -2 | 2 | 51* | -16 | -21
Cc1sc2ncnc(N3CCC(C(=O)N(C)CC(=O)Nc4ccc(Cl)c(C(F)(F)F)c4)CC3)c2c1C | / | -1 | -1 | 81* | 96* | 55* | FLuc counter=29
CCOC(=O)N1CCC2CC1c1cc(-c3cccc(OC)c3)ccc12 (stereo not drawn) | / | 0 | / | / | / | /
CN(CC(=O)Nc1ccccc1Cl)C(=O)CSc1nnc(-c2ccco2)n1C | -5 | 0 | / | 1 | -4 | /
CC(O)(c1cccnc1)c1nc(/C=C/c2ccccc2)cs1 (stereo not drawn) | / | 3 | / | / | / | /
CCCCNC(=O)C(C1CCCCC1)N(CCN(C)C)C(=O)CCCN1C(=O)NC(c2ccc(-c3ccccc3)cc2)C(C(=O)OCc2ccccc2)=C1C (stereo not drawn) | / | / | / | 97* | / | 57* | FLuc counter=1
CCN1CCN(c2ccc(S(=O)(=O)N3CCOCC3)cc2NC(=O)c2cccc([N+](=O)[O-])c2)CC1 | -10 | -1 | / | 21 | -15 | /
CC(C)(C)n1nc(-c2ccc(F)cc2)c2c(N)ncnc21 | -29 | 10 | 64 | 59* | 6 | 55* | FLuc counter=50*
COCCNC(=O)c1cc2c(c(-c3cccc(C#CC(C)(C)O)c3)n1)[C@@H](CCO)N(S(=O)C(C)(C)C)C2 (stereo partly drawn) | / | -1 | / | / | / | /
COc1ccc(S(=O)(=O)N2CCN(S(=O)(=O)c3ccc4c(c3)OCCO4)CC2)cc1 | 0 | -5 | -2 | 58* | 1 | 15
Cc1ccn2c(Nc3ccc4c(c3)OCO4)c(-c3ccccn3)nc2c1 | 0 | 3 | -23 | 79* | 1 | 69* | FLuc counter=37*
